Screening results as filed in PubChem.
ATXN2 expr inh: Primary qHTS for Inhibitors of ATXN expression. HEK-293 ATXN2-luciferase reporter, luminescence, 24 h. 0.72% of 360,000 active. Potency, µM (doses to about 57 µM), for the others: at the top dose activity change, negative = inhibition, usual class: inhibitors; further: potency means the concentration at half of the fitted maximal effect; on the % scale 0 is the no-effect control and ±100 the full control effect; nearly all actives have a fitted effect of over 55% in size
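ATXN2-luciferase reporter cells (luciferase flanked by upstream and downstream ATXN2 gene portions) were treated 24 h at 37 °C with compounds at up to 57 uM. SteadyGlo luminescence gave expression; GF-AFC fluorescence gave viability.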
D3 ag: qHTS of D3 Dopamine Receptor Agonist: qHTS; max activation, %; AID 652048, 2013; D3R DiscoveRx beta-arrestin cells, luminescence, 90 min; 0.58% of 410,000 active; D(3) dopamine receptor (Homo sapiens), P35462; in the data active means max activation above about 30%; further: 0% is about no effect
Target sequence (P35462 whole entry, looked up): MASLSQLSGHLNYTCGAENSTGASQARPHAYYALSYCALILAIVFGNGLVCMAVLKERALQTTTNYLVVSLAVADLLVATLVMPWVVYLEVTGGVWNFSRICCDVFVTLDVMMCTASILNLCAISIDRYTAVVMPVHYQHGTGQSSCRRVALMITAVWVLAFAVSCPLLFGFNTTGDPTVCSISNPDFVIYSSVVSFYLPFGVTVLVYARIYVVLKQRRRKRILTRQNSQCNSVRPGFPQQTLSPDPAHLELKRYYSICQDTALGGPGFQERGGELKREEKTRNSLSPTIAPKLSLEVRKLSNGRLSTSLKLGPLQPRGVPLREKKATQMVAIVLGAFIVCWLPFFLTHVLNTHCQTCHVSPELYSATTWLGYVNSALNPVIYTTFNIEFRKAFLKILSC
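Agonist mode: compounds and dopamine controls were applied to plated cells for 90 min at 37 degrees C after an overnight attachment at 1500 cells/well. Luminescent read-out followed 30 - 60 minutes at room temperature with DiscoveRx detection reagent.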
HepG2 viability: qHTS for Inhibitors of TGF-b: Cytotox Counterscreen. 0.76% of 410,000 active. Potency, µM (titrated, usually from 46.1 µM), for the others: at the top dose activity change, negative = cytotoxicity, usual class: cytotoxic. HepG2 CAGA-GFP viability, ATP luminescence, 18 h; further: potency means the concentration at half of the fitted maximal effect
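HepG2 CAGA-GFP cells (1000/well, DMEM with 1% FBS) received compound, then TGF-beta at 500 pg/mL final, and were incubated 18 hours at 37 degrees C. Viability was read by CellTiter-Glo luminescence. Media-only wells were set as complete cell-killing and DMSO as no toxicity.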
S2 tox: Viability Counterscreen for Primary qHTS for Inhibitors of ATXN expression | S2 cells (HEK-293 line with an ATXN2-luciferase reporter) viability, CellTiter-Fluor protease fluorescence, 24 h | Potency, µM (titrated, usually from 56.7 µM), most hits filed as cytotoxic | 0.49% of 400,000 active; further: potency means the concentration at half of the fitted maximal effect; nearly all actives have a fitted effect of over 40% in size
TGFb inhibitor: qHTS for Inhibitors of TGF-b; HepG2 CAGA-GFP TGF-b/SMAD3 reporter, GFP fluorescence, 18 h; TGF-beta stimulated, 500 pg/mL final; Potency, µM (highest dose often 46.1 µM), for the others: top-dose activity, negative = inhibition, usual class: inhibitors; 1.2% of 410,000 active; AID 588855, 2011; further: potency means the concentration at half of the fitted maximal effect; on the % scale 0 is the no-effect control and ±100 the full control effect; nearly all actives have a fitted effect of over 65% in size
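Smad-responsive CAGA-GFP expression was quantified in HEPG2 cells exposed to compounds and 500 pg/mL final TGF-beta for 18 h at 37 degrees C; unstimulated wells defined full inhibition.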
DRD3 antagonist: qHTS of D3 Dopamine Receptor Antagonist: qHTS; D3R cells, DiscoveRx beta-arrestin luminescence, antagonist mode; stronger effect = lower value; max response, negative = inhibition, %; AID 652054, 2013; 2.5% of 360,000 active; in the data active means max response below about -50%; inconclusive means no clear call, values can overlap the other calls; further: on the % scale 0 is the no-effect control and ±100 the full control effect
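Cells expressing the human receptor were seeded at 1500 cells/well, incubated overnight at 37 degrees C in 5% CO2, then exposed to library compounds with dopamine controls for 90 minutes at 37 degrees C before luminescent detection.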
The depositor's hits bear a star; i = inactive; ? = inconclusive; . = no result shown; ! = a repeat was not active; [ ] = dose if it differs, or a comment. The list is not random: actives were taken first. Their share in the collection is about 4.7%. Unless noted, the call rests on the fitted dose curve; in most records, active means well fitted curve in the direction sought with a large enough effect; inconclusive means small, poorly fitted or top-dose-only effect, or another doubt; inactive means no such curve, though single readings can be large; an effect the other way counts as inactive or inconclusive.

SMILES | ATXN2 expr inh | D3 ag | HepG2 viability | S2 tox | TGFb inhibitor | DRD3 antagonist
c1ccc(CN2CCc3nc4ccccc4cc3C2)cc1 | 10% | 60* | -2% | i | 0% | -10
Oc1ccc(-c2cccnc2)cc1CNC1CN2CCC1CC2 (stereo not given) | . | . | . | i | . | .
O=C(CCl)c1ccc(Oc2ccc(C(=O)CCl)cc2)cc1 | . | -5 | . | . | . | .
Cn1c(=O)oc(=O)c2ccccc21 | 8% | 31* | -16% | i | -4% | 4
Fc1ccc([C@@H]2CCNC[C@H]2COc2ccc3c(c2)OCO3)cc1 | 32µM*! | 15 | 11µM*! | 28µM* | ? | 24
CC(=Cc1csc(C)n1)[C@@H]1C[C@H]2O[C@@H]2CCC[C@H](C)[C@@H](O)[C@@H](C)C(=O)C(C)(C)[C@@H](O)CC(=O)O1 | -22% | . | . | . | . | .
COc1ccc(-c2cc(C(=O)N3CCN(c4ccccc4OC)CC3)c3cc(C(C)C)ccc3n2)cc1 | ? | -4 | -10% | ? | -3% | .
COC(=O)C1=C(c2cccc(OCc3ccccc3)c2)C[C@@H]2CC[C@H]1N2C(=O)NC1CCN(Cc2ccccc2)CC1 | ? | -49 | 13µM* | . | ? | -120*
CCOC(=O)C1(CCOc2ccccc2)CCN(Cc2ccc(C)s2)CC1 | -20%[11.3 µM] | -16 | -20% | ? | ? | -50*
CCOc1ccc(N2C(=O)/C(=C/c3ccco3)C(=O)NC2=S)cc1 | . | 1 | -47% | i | ? | ?
CCC(=O)OC(Cc1ccccc1)(c1ccccc1)[C@H](C)CN(C)C (stereo not given in full) | -10% | 0 | -25% | i | 11% | 1
Cc1cccc(NC(=O)Cn2c(=O)oc3cc(S(=O)(=O)NCc4ccccc4)ccc32)c1 | -3% | 3 | -31% | i | -35% | .
N#CSCC(=O)N1c2ccccc2CCc2ccccc21 | ? | -7 | -22% | ? | 25µM* | -29
Nc1ccc(CCN2CCN(c3cccc(C(F)(F)F)c3)CC2)cc1 | -38% | -64 | -41% | i | -20% | -109*
COc1cccc(C(c2nnnn2C2CCCC2)N2CCC3(CC2)C(=O)NCN3c2ccccc2)c1OC (stereo not given) | ? | 0 | 9% | . | ? | 10
C=CCN1C(=O)C2(C(C(=O)OCC)=C(N)Oc3ccccc32)C2=C1CCCC2=O (stereo not given) | 3% | 0 | -4% | ? | -14% | 14
COC(=O)[C@@H](N)CCCN/C(N)=N/[N+](=O)[O-] | 10% | -9 | . | i | . | .
Clc1cccc(N2CCNCC2)c1Cl | -12% | 7 | -7% | i | 25% | -56*
Fc1ccc(CCNCc2ccc(Cl)c(Cl)c2)cc1 | ? | -32 | 13µM* | ? | ? | -72*
CCCCn1c(O)c(C(C)=NCCCN(C)C)c(=O)[nH]c1=O | 0% | -1 | 1% | i | 29% | -7
CCCCC[C@H]1CCCCC[C@@H](O)C[C@@H](O)[C@@H](O)/C=C/C(=O)O1 | 2% | -3 | . | i | . | -4
CN1CCN(CCC(C#N)(c2ccccc2)c2ccccc2)CC1 | 4% | -1 | -20% | i | 11% | -80*
C[C@]12CC[C@H](O)CC1=CC[C@H]1[C@H]3CCC(=O)[C@@]3(C)CC[C@@H]12 | 2% | . | . | . | . | .
CN(CC1COc2ccccc2O1)c1nc(-c2cccnc2)nc2ccccc12 (stereo not given) | 60% | 11 | 5µM* | i | ? | 0
Oc1cc(Cl)c(Cl)c(Cl)c1 | ? | 61* | -46% | ? | -26% | 68
SMILES | ATXN2 expr inh | D3 ag | HepG2 viability | S2 tox | TGFb inhibitor | DRD3 antagonist
COc1ccccc1N1CCN(Cc2ccc(Cl)cc2Cl)CC1 | -12% | -29 | -31% | i | -21% | -85*
O=c1c2ccccc2nc(/C=C\c2ccccc2F)n1-c1ccc(O)cc1 | . | 3 | -20% | . | -2% | .
CSc1ccc(CN2CCN(c3ccccc3C)CC2)cc1 | -27% | -10 | -13% | i | ? | -73*
O=P(Nc1cccc(Cl)c1)(Oc1ccccc1)Oc1ccccc1 | -7% | 32* | -41% | ? | ? | 21
CCC1(c2cnc[nH]2)Cc2ccccc2C1 | 1% | -17 | . | i | . | .
CCC(=O)[C@@H](C)[C@@H](O)[C@H](C)C[C@@H](C)C1OC(=O)C[C@@]2(O)CC=C(C)C(O2)C(C)=CCCC[C@H](O[C@H]2C[C@@H](OC(N)=O)[C@H](O)[C@@H](C)O2)C=C[C@H](C)C[C@H]1C (stereo not given in full) | -54% | -10 | . | 14µM* | . | 10
Cc1nc2ccccc2c(=O)n1-c1nccs1 | 28% | -1 | 22% | i | 18% | 4
CCCN(CC#CCOc1ccc(OC)cc1)CCC | -6% | -9 | -7% | i | -17% | -52*
CCOC(=O)[C@]12Cc3cc(OC)ccc3[C@H]1N(Cc1ccccc1)C(=O)c1cc(OC)ccc12 | 2% | -12 | . | ? | . | 1
O=S1(=O)N(CCN2CC=C(c3c[nH]c4cc(F)ccc34)CC2)c2cccc3c2N1CCC3 | ? | -92 | -45% | ? | ? | -101*
CCN(CC)C(=O)c1ccc(NC(=O)c2cc(S(=O)(=O)N3CCCCCC3)ccc2OC)cc1 | -3% | 0 | 0% | i | -19% | 7
CCOc1ccc(CCNC(=O)c2cc3c(-c4ccc(OC)c(OC)c4)nn(C)c3s2)cc1OCC | ? | 0 | -20% | ? | 8% | .
COc1ccccc1N1CCN(Cc2ccc(SC)cc2)CC1 | . | -20 | -35% | ? | ? | -107*
CCN(CCNc1ccc([N+](=O)[O-])c2cccnc12)S(=O)(=O)c1ccccc1 | 4% | 3 | -6% | i | -18% | 15
Cc1ccccc1S(=O)(=O)N(C)C[C@@H]1OCc2ccccc2-c2c(n(C)c3ccccc23)C(=O)N([C@H](C)CO)C[C@@H]1C | ? | 5 | -32% | ? | ? | 22
O=C(COc1ccccc1)N1CCN(C2CCCC2)CC1 | 7% | -4 | -5% | i | -3% | ?
CCCCOc1ccc(CNC(=O)c2cc3n(n2)CCCN(Cc2ccc(C)cc2)C3=O)cc1 | ? | 7 | -2% | ? | ? | .
CCOCCOC(C)=O | 5%[116 µM] | 13 | . | i | . | .
COc1ccccc1CN1CCN(Cc2ccc(Cl)cc2)CC1 | -1% | -15 | -6% | i | 0% | -96*
CCOc1cccc(=NC2CCCCC2)c2c(C)n(C)c(C)c12 | ? | 2 | -10% | ? | 10µM* | 3
